Assay results: the supplement of paper PMC11006884
The full data set covers some 6,500 targets. This sample favours those with a hit. About 2% of all pairs of compound and target were hits.

These targets were tested with COC(=O)C#Cc1ccccc1 [methyl 3-phenylpropiolate] (assay: log2 ratio of iodoacetamide-alkyne labeling of the cysteine site, DMSO over compound (competition); higher = stronger covalent engagement of the cysteine by the compound, active = 1 or more). Conditions: 500 µM; treatment time 1 h; system: HEK293T cell lysate.
In short: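 HEK293T lysate at 2 mg/mL was treated with vehicle or electrophile (500 µM) for 1 h at ambient temperature, then labelled with iodoacetamide alkyne (1 h), clicked to sCIP-TMT reagents, pooled, digested with trypsin overnight at 37 °C, enriched on streptavidin and eluted with acid. Peptides were analysed by Orbitrap Eclipse LC-MS/MS with FAIMS and quantified in FragPipe, using duplicate channels and three replicates, with cysteines quantified in only one replicate excluded. The log2 competition ratio for each cysteine is the mean control-channel reporter intensity divided by the mean compound-channel reporter intensity.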

Chain of UniProt P46821 (P46821 whole entry, looked up): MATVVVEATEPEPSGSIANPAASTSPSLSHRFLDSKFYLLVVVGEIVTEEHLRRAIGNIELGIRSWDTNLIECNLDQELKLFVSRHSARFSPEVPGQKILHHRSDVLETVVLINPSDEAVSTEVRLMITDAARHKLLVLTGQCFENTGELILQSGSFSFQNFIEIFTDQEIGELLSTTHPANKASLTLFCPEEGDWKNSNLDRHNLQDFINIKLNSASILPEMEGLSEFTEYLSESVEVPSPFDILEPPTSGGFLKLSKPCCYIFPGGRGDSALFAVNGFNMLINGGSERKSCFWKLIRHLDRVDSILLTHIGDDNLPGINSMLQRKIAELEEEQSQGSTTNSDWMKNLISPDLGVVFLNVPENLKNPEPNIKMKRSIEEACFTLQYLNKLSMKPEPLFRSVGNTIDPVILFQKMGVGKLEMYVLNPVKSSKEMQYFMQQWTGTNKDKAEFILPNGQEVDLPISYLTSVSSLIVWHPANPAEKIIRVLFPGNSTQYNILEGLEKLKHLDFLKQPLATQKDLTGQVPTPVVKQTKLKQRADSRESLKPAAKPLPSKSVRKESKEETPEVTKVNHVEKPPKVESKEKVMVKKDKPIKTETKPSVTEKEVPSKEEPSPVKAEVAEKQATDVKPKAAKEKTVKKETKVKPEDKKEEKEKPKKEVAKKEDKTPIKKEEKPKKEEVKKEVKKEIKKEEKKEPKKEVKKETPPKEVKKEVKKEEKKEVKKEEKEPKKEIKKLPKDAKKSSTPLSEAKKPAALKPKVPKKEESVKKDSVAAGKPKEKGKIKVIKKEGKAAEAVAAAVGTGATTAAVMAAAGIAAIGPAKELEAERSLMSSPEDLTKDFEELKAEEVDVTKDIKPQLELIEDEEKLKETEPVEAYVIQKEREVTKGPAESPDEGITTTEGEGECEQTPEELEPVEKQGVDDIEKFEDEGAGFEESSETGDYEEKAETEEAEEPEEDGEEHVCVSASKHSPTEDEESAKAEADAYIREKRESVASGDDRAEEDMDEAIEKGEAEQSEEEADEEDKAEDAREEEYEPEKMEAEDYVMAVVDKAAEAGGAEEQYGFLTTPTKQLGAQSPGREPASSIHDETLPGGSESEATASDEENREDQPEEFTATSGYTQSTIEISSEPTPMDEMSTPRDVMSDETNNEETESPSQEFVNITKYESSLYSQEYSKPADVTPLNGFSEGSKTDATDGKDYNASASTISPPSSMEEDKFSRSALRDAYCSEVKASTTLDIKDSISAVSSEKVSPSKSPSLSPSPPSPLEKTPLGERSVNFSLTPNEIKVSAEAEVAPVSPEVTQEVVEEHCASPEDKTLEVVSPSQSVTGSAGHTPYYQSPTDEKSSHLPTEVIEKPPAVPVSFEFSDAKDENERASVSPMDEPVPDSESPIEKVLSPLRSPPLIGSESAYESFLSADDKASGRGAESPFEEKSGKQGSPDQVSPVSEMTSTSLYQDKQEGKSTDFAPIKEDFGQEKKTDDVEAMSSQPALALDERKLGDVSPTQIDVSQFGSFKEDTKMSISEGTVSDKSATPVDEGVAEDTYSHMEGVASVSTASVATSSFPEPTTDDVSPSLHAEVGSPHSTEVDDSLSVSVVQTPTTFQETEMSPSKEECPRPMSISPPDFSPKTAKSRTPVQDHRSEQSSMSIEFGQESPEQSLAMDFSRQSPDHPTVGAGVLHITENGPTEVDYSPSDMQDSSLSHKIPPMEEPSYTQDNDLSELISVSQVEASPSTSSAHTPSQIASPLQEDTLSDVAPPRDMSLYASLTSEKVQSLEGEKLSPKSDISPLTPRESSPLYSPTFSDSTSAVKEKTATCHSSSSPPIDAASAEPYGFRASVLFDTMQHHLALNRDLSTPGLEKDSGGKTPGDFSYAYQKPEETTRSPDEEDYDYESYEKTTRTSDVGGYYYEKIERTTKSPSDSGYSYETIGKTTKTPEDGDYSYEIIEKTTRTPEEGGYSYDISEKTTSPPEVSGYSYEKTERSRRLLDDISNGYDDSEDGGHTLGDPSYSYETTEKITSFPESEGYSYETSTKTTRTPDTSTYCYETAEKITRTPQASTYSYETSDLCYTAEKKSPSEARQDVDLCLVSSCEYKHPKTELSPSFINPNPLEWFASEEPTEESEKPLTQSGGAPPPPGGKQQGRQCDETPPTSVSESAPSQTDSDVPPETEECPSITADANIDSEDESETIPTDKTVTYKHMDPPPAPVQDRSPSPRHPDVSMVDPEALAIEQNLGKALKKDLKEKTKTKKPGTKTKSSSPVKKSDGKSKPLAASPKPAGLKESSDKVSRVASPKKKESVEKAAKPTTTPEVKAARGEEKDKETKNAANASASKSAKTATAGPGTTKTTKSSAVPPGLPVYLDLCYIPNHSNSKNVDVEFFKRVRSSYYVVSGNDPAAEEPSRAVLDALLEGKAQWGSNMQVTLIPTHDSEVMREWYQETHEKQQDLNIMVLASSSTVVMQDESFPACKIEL
Chain of UniProt P11177 (P11177 whole entry): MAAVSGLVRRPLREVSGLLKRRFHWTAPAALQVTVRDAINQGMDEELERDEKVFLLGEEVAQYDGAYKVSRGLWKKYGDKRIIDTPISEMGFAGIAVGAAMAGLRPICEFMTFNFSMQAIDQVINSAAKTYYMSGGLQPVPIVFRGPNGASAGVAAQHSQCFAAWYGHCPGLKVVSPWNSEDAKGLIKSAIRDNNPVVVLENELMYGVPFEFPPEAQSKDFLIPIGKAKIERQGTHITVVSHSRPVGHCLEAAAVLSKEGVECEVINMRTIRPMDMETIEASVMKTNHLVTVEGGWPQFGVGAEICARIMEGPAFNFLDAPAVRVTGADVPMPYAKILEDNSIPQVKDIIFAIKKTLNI
Chain of UniProt P09651 (P09651 whole entry, looked up): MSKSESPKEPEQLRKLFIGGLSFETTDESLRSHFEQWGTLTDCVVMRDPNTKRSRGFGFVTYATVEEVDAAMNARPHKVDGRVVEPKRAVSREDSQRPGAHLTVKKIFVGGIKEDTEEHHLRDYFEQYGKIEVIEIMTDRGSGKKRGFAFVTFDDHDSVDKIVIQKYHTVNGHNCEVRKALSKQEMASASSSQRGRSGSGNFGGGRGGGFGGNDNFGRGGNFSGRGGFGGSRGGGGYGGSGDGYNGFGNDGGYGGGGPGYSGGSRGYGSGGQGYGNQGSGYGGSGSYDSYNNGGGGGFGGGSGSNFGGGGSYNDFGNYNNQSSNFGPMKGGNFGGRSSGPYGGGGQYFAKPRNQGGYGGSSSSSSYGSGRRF
Chain of UniProt P22234 (P22234 whole entry, looked up): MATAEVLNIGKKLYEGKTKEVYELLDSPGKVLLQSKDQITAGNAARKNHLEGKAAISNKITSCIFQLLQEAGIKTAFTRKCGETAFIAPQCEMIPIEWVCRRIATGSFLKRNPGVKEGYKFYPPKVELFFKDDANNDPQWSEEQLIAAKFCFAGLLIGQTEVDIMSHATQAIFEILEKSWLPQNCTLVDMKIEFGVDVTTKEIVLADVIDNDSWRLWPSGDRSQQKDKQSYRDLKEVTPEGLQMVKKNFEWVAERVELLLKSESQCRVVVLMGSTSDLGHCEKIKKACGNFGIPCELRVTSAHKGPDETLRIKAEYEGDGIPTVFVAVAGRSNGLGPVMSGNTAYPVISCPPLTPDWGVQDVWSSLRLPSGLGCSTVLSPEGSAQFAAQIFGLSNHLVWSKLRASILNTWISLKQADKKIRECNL
Chain of UniProt P20073 (P20073 whole entry, looked up): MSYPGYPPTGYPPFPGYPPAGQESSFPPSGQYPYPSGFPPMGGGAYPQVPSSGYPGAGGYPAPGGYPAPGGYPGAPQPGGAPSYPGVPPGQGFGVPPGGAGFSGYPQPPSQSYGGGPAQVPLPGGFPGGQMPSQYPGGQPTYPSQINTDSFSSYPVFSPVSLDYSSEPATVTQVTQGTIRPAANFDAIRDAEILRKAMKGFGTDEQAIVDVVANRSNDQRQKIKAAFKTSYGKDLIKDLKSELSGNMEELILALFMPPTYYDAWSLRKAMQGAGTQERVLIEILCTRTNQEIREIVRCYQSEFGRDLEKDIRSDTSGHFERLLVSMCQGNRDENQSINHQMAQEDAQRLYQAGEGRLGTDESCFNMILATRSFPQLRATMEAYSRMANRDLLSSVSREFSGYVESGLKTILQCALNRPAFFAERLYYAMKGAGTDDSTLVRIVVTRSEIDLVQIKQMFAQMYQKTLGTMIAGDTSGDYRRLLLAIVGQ
Chain of UniProt P00966 (P00966 whole entry): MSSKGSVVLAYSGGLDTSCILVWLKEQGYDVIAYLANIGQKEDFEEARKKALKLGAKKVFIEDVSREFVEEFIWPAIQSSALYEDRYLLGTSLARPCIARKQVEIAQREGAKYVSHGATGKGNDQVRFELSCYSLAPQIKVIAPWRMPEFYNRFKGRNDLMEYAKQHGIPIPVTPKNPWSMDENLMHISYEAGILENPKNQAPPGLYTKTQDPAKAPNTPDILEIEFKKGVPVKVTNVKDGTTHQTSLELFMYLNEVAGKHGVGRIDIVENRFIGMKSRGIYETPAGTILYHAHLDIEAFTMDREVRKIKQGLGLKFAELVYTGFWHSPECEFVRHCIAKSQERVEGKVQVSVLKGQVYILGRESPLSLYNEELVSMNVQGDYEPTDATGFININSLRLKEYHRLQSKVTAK
Chain of UniProt P22087 (P22087 whole entry, looked up): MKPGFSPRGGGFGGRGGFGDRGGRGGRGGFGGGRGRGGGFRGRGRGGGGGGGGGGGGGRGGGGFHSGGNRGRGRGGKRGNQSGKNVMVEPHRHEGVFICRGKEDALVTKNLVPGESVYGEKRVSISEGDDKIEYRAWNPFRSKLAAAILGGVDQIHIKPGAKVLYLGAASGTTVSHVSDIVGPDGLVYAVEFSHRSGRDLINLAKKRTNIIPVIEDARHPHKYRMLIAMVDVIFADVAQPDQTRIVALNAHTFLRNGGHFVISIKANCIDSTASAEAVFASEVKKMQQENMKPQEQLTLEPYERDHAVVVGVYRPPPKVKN

Row | Target | log2 ratio of iodoacetamide-alkyne labeling
1 | FASN C1127 (UniProt P49327) | 0.394 (inactive)
2 | FBL C268 (UniProt P22087) | 0.27 (inactive)
3 | PCNA C62 (UniProt P12004) | 0.0598 (inactive)
4 | HNRNPA1 C175 (UniProt P09651) | -0.128 (inactive)
5 | CTSB C319 (UniProt P07858) | 0.512 (inactive)
6 | CCT8 C244 (UniProt P50990) | 0.242 (inactive)
7 | FECH C395 (UniProt P22830) | 0.372 (inactive)
8 | PCYT1A C73 (UniProt P49585) | 0.921 (inactive)
9 | HPRT1 C206 (UniProt P00492) | 0.0837 (inactive)
10 | DCK C9 (UniProt P27707) | 1.15 (active)
11 | ANXA7 C327 (UniProt P20073) | 0.191 (inactive)
12 | RANBP2 C581 (UniProt P49792) | 0.41 (inactive)
13 | SSB C18 (UniProt P05455) | -0.139 (inactive)
14 | RANBP2 C3071 (UniProt P49792) | 0.0882 (inactive)
15 | PAICS C81 (UniProt P22234) | 0.248 (inactive)
16 | RPL4 C208 (UniProt P36578) | 0.273 (inactive)
17 | RPL10 C195 (UniProt P27635) | 0.694 (inactive)
18 | MAP1B C1228 (UniProt P46821) | 0.169 (inactive)
19 | HCFC1 C1895 (UniProt P51610) | 1.09 (active)

Row | Target | log2 ratio of iodoacetamide-alkyne labeling
20 | EIF2S3 C105 (UniProt P41091) | 0.341 (inactive)
21 | FASN C1118 (UniProt P49327) | 0.203 (inactive)
22 | HNRNPM C694 (UniProt P52272) | 0.0717 (inactive)
23 | MBD3 C266 (UniProt O95983) | 0.0164 (inactive)
24 | FXR2 C270 (UniProt P51116) | 0.306 (inactive)
25 | MPI C289 (UniProt P34949) | -0.0268 (inactive)
26 | UniProt P42677_C77 | 1.73 (active)
27 | PPP2R1A C294 (UniProt P30153) | 0.323 (inactive)
28 | PDHB C306 (UniProt P11177) | -0.122 (inactive)
29 | CPSF4 C110 (UniProt O95639) | -0.138 (inactive)
30 | DNAJA1 C149 (UniProt P31689) | 0.14 (inactive)
31 | PPP2R1A C154 (UniProt P30153) | 0.637 (inactive)
32 | LATS1 C885 (UniProt O95835) | 0.423 (inactive)
33 | ASS1 C132 (UniProt P00966) | 0.124 (inactive)
34 | HSPA4L C421 (UniProt O95757) | -0.0563 (inactive)
35 | EEF2 C651 (UniProt P13639) | 0.0919 (inactive)
36 | G6PD C385 (UniProt P11413) | 0.327 (inactive)
37 | UniProt P25705_C244 | 0.205 (inactive)
